Measurements: PubChem BioAssay (NCATS)
Several values for one entry are separate records, joined by “and”; a condition that tells them apart may be missing. Equal entries are not always repeated. Records with an inconclusive call do not appear. Where a call stands in place of a potency, no number is given. Activity calls are given as the source filed them. The call rests on the fitted dose curve; in most records, active means well fitted curve in the direction sought with a large enough effect; inconclusive means small, poorly fitted or top-dose-only effect, or another doubt; inactive means no such curve, though single readings can be large; an effect the other way counts as inactive or inconclusive. Peptide text beside a SMILES is read from it. * marks the point of attachment. Cbz = O=C(OCc1ccccc1)*

test: Viability qHTS for spleen associated tyrosine kinase inhibitor (SYKi) drug resistant MV4-11 cells (AID 1963824); conditions: SYKi-resistant MV4-11 viability, CellTiter-Glo, 72 h; series mostly up to 45 µM
Method in brief: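 SYK-inhibitor-resistant MV4-11 AML cells were seeded at 500 per well onto compound and cultured 72 hours (37 °C, 5% CO2). CellTiter-Glo was then added, and after 10 min at room temperature, luminescence gave viability.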
Further: nearly all actives have a fitted effect of over 35% in size.
Potency means the concentration at half of the fitted maximal effect.

Row | Structure (SMILES) | Potency
1 | CCOc1ccccc1OCCNC(C)Cc1ccc(OC)c(S(N)(=O)=O)c1 (centres undefined) | inactive
2 | Nc1nc(Nc2ccc(S(N)(=O)=O)cc2)nn1C(=O)c1c(F)cccc1F | 1.03 µM (active) and 1.48 µM (active)
3 | CNC(=O)c1nn(C)c2c1C(C)(C)Cc1cnc(Nc3ccc(N4CCN(C)CC4)cc3)nc1-2 | 82 nM (active) and 209 nM (active)
4 | Cc1ccc(C(=O)Nc2cccc(C(F)(F)F)c2)cc1-c1ccc2nc(NCCN3CCOCC3)ncc2c1 | 366 nM (active) and 742 nM (active)

test: Quantitative highthroughput screen to assess conditional lethalithy of NOMO1 cells grown in RPMI1640 with untreated serum (RPMI+s) (AID 1963876); conditions: NOMO1 AML cells in RPMI+serum, CellTiter-Glo viability, 48 h; series mostly up to 45.8 µM
Method in brief: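 Each medium arm—HPLM with 10% dialyzed FBS, or RPMI1640 with 5 mM glucose and 10% untreated or dialyzed FBS—was screened against an 11-point, 3-fold compound titration for 48 h at 37 °C, with CellTiter-Glo luminescence as endpoint.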

Row | Structure (SMILES) | Potency
5 | O=C1CCCC2=C1C(c1[nH]ncc1Cl)N=C(Nc1nc3ccccc3o1)N2 (centres undefined) | inactive
6 | CCN1CCN(c2ccc(Nc3cc(N(C)C(=O)Nc4c(Cl)c(OC)cc(OC)c4Cl)ncn3)cc2)CC1 | 5.26 µM (active)
7 | C[N+](C)(C)CC(=O)O | inactive
8 | COCCCN1CCC(NC(=O)c2cc(Cl)c(N)c3c2OCC3)CC1 | inactive
9 | CNC(=O)c1ccc(Nc2ncc(C(F)(F)F)c(NCc3nccnc3N(C)S(C)(=O)=O)n2)cc1 | inactive
10 | O=C1NC(=O)C(c2cnc3ccccn23)=C1c1cn2c3c(cccc13)CN(C(=O)N1CCOCC1)CC2 | inactive
11 | Cc1cc2c(s1)Nc1ccccc1N=C2N1CCN(C)CC1 | inactive
12 | CC1Cc2ccccc2N1NC(=O)c1ccc(Cl)c(S(N)(=O)=O)c1 (centres undefined) | inactive
13 | Nc1[nH]c(=O)ncc1F | inactive
14 | CC1(C)O[C@H]2CC(=O)OC[C@]23[C@H]2CC[C@@]4(C)[C@H](c5ccoc5)OC(=O)[C@H]5O[C@]54[C@]2(C)C(=O)C[C@@H]13 | inactive
15 | O=C(/C=C\n1cnc(-c2cc(C(F)(F)F)cc(C(F)(F)F)c2)n1)NNc1cnccn1 | 1.05 µM (active)
16 | CCCc1cc(C(N)=S)ccn1 | inactive
17 | C=C1C(=O)[C@@]23C(CC[C@@H]1[C@H]2O)[C@@]12CO[C@]3(O)[C@@H](O)[C@@H]1C(C)(C)CC[C@@H]2O (some centres undefined) | 20.9 µM (active)
18 | CCc1ccc(OCc2ccccc2C(=O)Nc2ccc3nc(C)cc(N)c3c2)cc1 | 9.35 µM (active)
19 | CC(C)(C)c1nc2c3cc[nH]c(=O)c3c3cc(F)ccc3c2[nH]1 | 5.9 µM (active)
20 | CO[C@@H]1C(N(C)C(=O)c2ccccc2)C[C@H]2O[C@]1(C)n1c3ccccc3c3c4c(c5c6ccccc6n2c5c31)C(=O)NC4=O (some centres undefined) | 14.8 µM (active)
21 | N#Cc1ccnc(Nc2cc(C3CCN(C4COC4)CC3)cc(N3CCC(F)(F)C3)n2)c1 | 13.2 µM (active)
22 | CC1(C)CCC(c2ccc(Cl)cc2)=C(CN2CCN(c3ccc(C(=O)NS(=O)(=O)c4ccc(N[C@H](CCN5CCOCC5)CSc5ccccc5)c(S(=O)(=O)C(F)(F)F)c4)cc3)CC2)C1 | 0.662 µM (active)
23 | CC(C)C[C@@H](C=O)NC(=O)[C@H](CC(C)C)NC(=O)[C@H](CC(C)C)NC(=O)OCc1ccccc1 (Cbz-Leu-Leu-Leu-aldehyde) | 0.743 µM (active)
24 | CCCCS(=N)(=O)CCC(N)C(=O)O (centres undefined) | inactive

Row | Structure (SMILES) | Potency
25 | O=C(O)CCNC(=O)c1ccc(N=Nc2ccc(O)c(C(=O)O)c2)cc1 | inactive
26 | CC(O)(C#Cc1ccc2c(c1)N(c1nc(N)ncc1Cl)CC2)c1nccs1 (centres undefined) | inactive
27 | CN1CCN(c2ccc(C(=O)Nc3n[nH]c4ccc(Cc5cc(F)cc(F)c5)cc34)c(NC3CCOCC3)c2)CC1 | 26.3 µM (active)
28 | COc1c(C)cnc(Cn2cnc3c(Cl)nc(N)nc32)c1C | 0.743 µM (active)
29 | CCN(c1ccccc1)c1cc(NC)[n+](C)c(C)n1 | inactive
30 | CCCc1nn(C)c2c(=O)[nH]c(-c3cc(S(=O)(=O)N4CCN(C)CC4)ccc3OCC)nc12 | inactive
31 | CC1CCN(c2cc(N3CCN(C)CC3)ccc2NC(=O)c2cc(C#N)c[nH]2)CC1 | inactive
32 | C[C@H]1[C@@H](OC(=O)CCC(=O)O)O[C@@H]2O[C@@]3(C)CC[C@@H]4[C@H](C)CC[C@@H]1[C@@]24OO3 | 1.66 µM (active)
33 | O=S(=O)(O)CCS | 0.743 µM (active)
34 | COCCNCCCn1c(C(=O)CF)c(-c2ccc(C)cc2)c2c(N)ncnc21 | inactive
35 | NCCCC(N)(C(=O)O)C(F)F (centres undefined) | inactive
36 | Nc1[nH]nc2nnc(-c3c(-c4ccccc4)nn4ccccc34)cc12 | 1.48 µM (active)
37 | COC(=O)C1C2CC3c4[nH]c5cc(OC)ccc5c4CCN3CC2CC(OC(=O)c2cc(OC)c(OC)c(OC)c2)C1OC (centres undefined) | inactive
38 | Nc1nc2c(ncn2COC(CO)CO)c(=O)[nH]1 | 26.4 µM (active)
39 | OC(CCN1CCCCC1)(c1ccccc1)C1CC2C=CC1C2 (centres undefined) | inactive
40 | Cc1ccccc1-n1c(Cn2nc(-c3cccc(O)c3)c3c(N)ncnc32)nc2cccc(C)c2c1=O | 1.18 µM (active)
41 | CCOc1ccccc1OCCNC(C)Cc1ccc(OC)c(S(N)(=O)=O)c1 (centres undefined) | inactive
42 | Nc1nc(Nc2ccc(S(N)(=O)=O)cc2)nn1C(=O)c1c(F)cccc1F | 16.6 µM (active)
43 | CNC(=O)c1nn(C)c2c1C(C)(C)Cc1cnc(Nc3ccc(N4CCN(C)CC4)cc3)nc1-2 | 16.6 µM (active)
44 | Cc1ccc(C(=O)Nc2cccc(C(F)(F)F)c2)cc1-c1ccc2nc(NCCN3CCOCC3)ncc2c1 | 5.9 µM (active)
